# Source: PubChem BioAssay AID493203 (National Center for Advancing Translational Sciences (NCATS), 2011)
# Results filed as inconclusive are left out. Where a call stands in place of a potency, no number is given. Active and inactive are the calls of the source. The call rests on the fitted dose curve; in most records, active means well fitted activation curve with a large enough effect; inconclusive means small, poorly fitted or top-dose-only effect; inactive means flat fitted curve, though single readings scatter.
# Assay: qHTS Assay for NPC1 Promoter Activators: Initial hit validation from the primary screen
# Conditions: Huh7 NPC1 promoter-luciferase reporter, luminescence, 24 h; series mostly up to 46.1 µM
# How it was run: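 Huh7 cells stably carrying NPC1 promoter-luciferase, 1500 cells per well in OP-MEM I with 10% FBS; compounds added after 2 hours and incubated 24 hours at 37C. Luminescence read 10 minutes after Amplite luciferase reagent.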
# Potency means the concentration at half of the fitted maximal effect.
row,SMILES,Potency
1,Cc1csc(NC(=O)CSc2nnc(-c3ccncc3)o2)n1,15.8 µM (active)
2,CC(=O)Nc1ccc(NC(=O)COc2ncnc3ccccc23)cc1,inactive
3,CC(C)C1(CCNC(=O)c2cccs2)CCOC(C)(C)C1 (centres undefined),inactive
4,COC(=O)c1ccccc1NC(=O)c1ccc(-c2ccc(Br)cc2)o1,inactive
5,COc1ccc(NC(=O)CN(C)C(=O)c2ccc(=O)[nH]c2)cc1,inactive
6,NC(=O)C(=O)NN=C1C2CC3CC(C2)CC1C3,inactive
7,O=C(NCCc1c[nH]c2ccccc12)C(=O)NCC(c1ccco1)N1CCN(c2ccccc2F)CC1 (centres undefined),inactive
8,COC(=O)CSc1nc2cc3c(cc2cc1C#N)OCO3,0.315 µM (active)
9,N#C/C(=C\c1ccc[nH]1)C(=O)Nc1ccccc1Cl,3.97 µM (active)
10,CC1CCCN(S(=O)(=O)c2ccc(C(=O)Nc3nnc(-c4ccncc4)o3)cc2)C1 (centres undefined),inactive
11,CCCC(C)NC(=O)c1ccc(OCc2ccc(Cl)cc2)c(OC)c1 (centres undefined),inactive
12,CCCCn1c(Nc2ccc(OC)cc2)nc2ccccc21,inactive
13,Cc1[nH]n(-c2cccc3ccccc23)c(=O)c1/C=N/c1sc2c(c1C#N)CCC2,inactive
14,CCOCC(=O)Nc1c(C(=O)Nc2ccc3c(c2)OCCO3)oc2ccccc12,0.888 µM (active)
15,Cc1ccc(C)c(Nc2cc(C)nc3ncnn23)c1,inactive
16,Cc1noc(/C=C/N(C)C)c1S(=O)(=O)N1CCCC(C(=O)N2CCCCC2)C1 (centres undefined),inactive
17,O=C(CSc1nnc(-c2ccccn2)o1)Nc1ccccc1Cl,1.25 µM (active)

row,SMILES,Potency
1,O=C(CSc1nnc(Cc2cc(=O)[nH]c(=O)[nH]2)n1-c1ccc(Cl)cc1)NC1CCCC1,inactive
2,COc1cccc(C2Nc3ccccc3NC3=C2C(=O)CC(C)(C)C3)c1 (centres undefined),inactive
3,COC(=O)c1cn(NC(=O)C2CCCCC2)c(=O)c2ccccc12,inactive
4,O=C(NCCc1ccccc1)c1cc2ncc(Br)cn2n1,14.1 µM (active)
5,NNC(=O)c1cccc(S(=O)(=O)Nc2cc(Cl)ccc2Cl)c1,inactive
6,O=C(Nc1ccc(-c2nc3cccnc3s2)cc1)c1ccc(Cl)nc1,1.25 µM (active)
7,CC(Sc1nnc(C(F)(F)F)n1C)C(=O)Nc1ccc(S(N)(=O)=O)cc1 (centres undefined),inactive
8,Cc1ccc(S(=O)(=O)N2CCN(c3cnn(C)c(=O)c3Cl)CC2)cc1,inactive
9,COc1ccccc1CNC(=O)COc1ccc(C)cc1,inactive
10,CCOC(=O)c1cc2sccc2n1CC(=O)N1CCCc2ccccc21,inactive
11,COc1ccc(C2(CNC(=O)/C=C/c3ccco3)CCCC2)cc1OC,inactive
12,O=C(NC1CCCC1)C(c1ccc(F)cc1)N(C(=O)c1csnn1)c1ccccc1 (centres undefined),inactive
13,CCCN(CCC)CCCNC(=O)c1cc2cc3ccc(Cl)cc3nc2o1,inactive
14,CC1=C(C(=O)OC2CCCC(C)C2)C(c2ccccc2)NC(=O)N1 (centres undefined),inactive
15,Cc1cccc(C)c1NC(=O)Nc1cccs1,inactive
16,Nc1c(N(CCO)C(=O)/C=C/c2ccco2)c(=O)[nH]c(=O)n1Cc1ccccc1,inactive
17,COCc1cc(C)nc(N/N=C/c2ccc(-c3ccc(Cl)cc3[N+](=O)[O-])o2)c1C#N,inactive
